The entries come from a sample that favours hits as a whole.
ST2 IL33 inh: inhibitors of human ST2 (IL1RL1) binding to IL-33, primary screen, biochemical, AlphaLISA | AID 1259354, 2018 | inhibition, % for hits at 17 µM | AlphaLISA ST2-Fc/biotin-IL-33 interaction, 1 h | Interleukin-1 receptor-like 1 (Homo sapiens), Q01638 | 78,000 tested, 2.3% active; in the data active = inhibition above about 30%
Target sequence (Q01638 whole entry, looked up): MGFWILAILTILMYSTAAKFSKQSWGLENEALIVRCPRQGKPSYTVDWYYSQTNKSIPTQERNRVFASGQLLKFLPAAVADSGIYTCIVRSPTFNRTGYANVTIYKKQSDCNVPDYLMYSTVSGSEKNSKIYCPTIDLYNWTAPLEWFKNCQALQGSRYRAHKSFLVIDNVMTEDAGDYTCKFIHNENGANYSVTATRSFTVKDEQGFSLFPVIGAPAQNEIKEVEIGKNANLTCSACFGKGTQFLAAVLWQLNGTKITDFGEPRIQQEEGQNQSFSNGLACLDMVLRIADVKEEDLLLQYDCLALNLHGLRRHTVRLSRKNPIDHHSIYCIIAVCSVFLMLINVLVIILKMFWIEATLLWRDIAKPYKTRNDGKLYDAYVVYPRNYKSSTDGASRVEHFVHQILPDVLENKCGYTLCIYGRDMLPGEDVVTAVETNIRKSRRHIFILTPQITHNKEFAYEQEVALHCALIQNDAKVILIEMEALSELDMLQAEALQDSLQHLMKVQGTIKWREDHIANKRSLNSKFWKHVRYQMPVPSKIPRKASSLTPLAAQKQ
An asterisk follows results filed as active; i = inactive.

SMILES	ST2 IL33 inh
CN(C)c1ncc2c(n1)CCCC2NC1CCN(c2ccccc2F)CC1 (configuration not stated)	i
CC(=O)N1C(=O)C(=O)c2ccccc21	i
CN1CCN2CCN(C(=O)c3ccc(C#CC(C)(C)O)o3)CC2C1 (configuration not stated)	i
O=C1S/C(=C\c2ccc(O)cc2)C(=O)N1c1ccc(O)cc1	i
O=C(c1ccccc1Br)N(c1ccc(Br)cc1)C1C=CS(=O)(=O)C1 (configuration not stated)	i
COC(=O)c1c(NC(=O)c2cccs2)sc(C)c1C	i
N#C/C(=C\c1ccc(F)cc1)c1nc(C2CC2)cs1	52%*
O=C(COc1ccccc1[N+](=O)[O-])Nc1cc(Cl)c(Cl)cc1Cl	i
CC(Oc1ccc(C=C2C(=O)c3ccccc3C2=O)cc1)C(=O)O (configuration not stated)	i
O=C(/C=C/c1ccccc1)Nc1cc2ccccc2oc1=O	i
CCOC(=O)C1=C(c2ccccc2)N=C2SCC(=O)N2C1c1ccc(Cl)cc1 (configuration not stated)	i
O=C(Nc1ccsc1)N[C@H]1C[C@H]2C(=O)NC[C@@H](CCC(=O)N3CCN(c4ccccn4)CC3)N2C1	52%*
Cc1ccc(C(=O)Nc2nc3ccc4nc(C)sc4c3s2)cc1	i
COc1ccc2cc3cc(C(=O)Nc4ccc(OC)c(Cl)c4)sc3nc2c1	38%*
Cc1ccccc1-c1nc2cc(NC(=O)CC(C)C)ccc2o1	i
CCSc1nnc(-c2cccnc2)n1Cc1ccccc1	i
COc1ccc(C[C@H](NC(=O)C2=C[C@@H](NC(=O)c3ccc(C)cc3)[C@@H](O)[C@H](O)C2)C(N)=O)cc1	i
Cc1nc2c(NS(=O)(=O)NCc3ccccc3)cccn2n1	i
CC(C)Oc1ccccc1NC(=O)CSc1nc2sc3c(c2c(=O)n1C)CCCC3	i
Cc1cc(C(=O)O)ccc1-c1ccc(C(C)N2CCOCC2)cc1 (configuration not stated)	i
COc1ccc(Cn2c(CNC(=O)C(C)C)nc3cccnc32)cc1	i
CCOC(=O)c1sc(=Nc2ccc(C)cc2)n(CCN2CCOCC2)c1C	i
Cc1nc(CCNC(=O)c2cnn(-c3ccccn3)c2C)sc1C	i
Cc1cccc(Nc2nc(O)c(C3=c4cc(Br)ccc4=NC3=O)s2)c1C	42%*
Cc1ccc(NC2=C(NCCO)C(=O)c3ccccc3C2=O)cc1	51%*
SMILES	ST2 IL33 inh
Cc1ncc2c(c1CNC(=O)/C=C/c1cccs1)CCN(C(=O)c1ccc(-n3cccn3)cc1)C2	i
COc1ccc(-c2ccc3c(c2)C(=O)N2CC[C@H](NC(=O)CCC(=O)O)[C@H]2C(=O)N3)cc1	46%*
COc1ccccc1NC1=CC(=O)CC(c2ccccc2)C1 (configuration not stated)	i
COc1cccc(-c2ccccc2NC(=O)C2CCN(Cc3ccc4nonc4c3)CC2)c1	i
CCN(CC)C(=O)CSC1=NC(=O)CC(=O)N1c1ccc(F)cc1	i
COc1ccc(C(=O)N2CC[C@@H](CC(=O)O)[C@@H](CCN3CCCN(C(C)=O)CC3)C2)cc1	39%*
O=[N+]([O-])c1cccc2ccc(N3CCCCC3)nc12	30%*
O=C(NC(Nc1ccccc1F)C(Cl)(Cl)Cl)c1ccco1 (configuration not stated)	i
O=C1NC(=Nc2ccc(O)cc2)S/C1=C\c1cccc(O)c1	i
Cc1ccc(CN2CCCC(CNC(=O)c3cccc(C(F)(F)F)c3)C2)s1 (configuration not stated)	i
O=C(c1ccccc1)C(c1ccccc1)N1CCN(Cc2ccc3c(c2)OCO3)CC1 (configuration not stated)	i
CCCCc1ccc(N=Cc2nc(-c3ccc(Cl)cc3)oc2O)cc1	i
Cc1cc(-c2cc(NC3CCNCC3)nc3[nH]ccc23)c(=O)[nH]c1C	38%*
COc1ccccc1NS(=O)(=O)c1ccc(NC(C)=O)cc1	i
Cn1c(=O)cc(SCC(=O)NCc2cccnc2)c2ccc(Cl)cc21	i
Cc1ccc(-n2ncc3c(=O)n(-c4ccc(C)c(C)c4)c(C)nc32)cc1	i
COc1ccccc1/C=C/C1=NC(=C\c2ccc(C)cc2)/C(=O)O1	38%*
COCCNC(=O)CSc1nc(-c2cccc(Cl)c2)nc2cc(=O)[nH]n12	i
Cc1ccc(C(N)=NC(=NS(=O)(=O)c2ccccc2)c2ccccc2)cc1	i
NC1=C(N2CCCCC2)C(=O)c2ccccc2C1=O	71%*
CSC1=N/C(=C\c2cc(Br)ccc2OCC(=O)O)C(=O)S1	i
COC(=O)C1=C(NC(=O)c2cc(C)cc(C)c2)CCS1	50%*
Cc1ccc(N=Cc2nc(-c3ccccc3F)oc2O)c(C)c1	33%*
Cc1ncoc1C(=O)N1CCC(Oc2cccc(C(=O)NCc3ccccn3)c2)CC1	i
COc1ccc2cc(C(=O)NC(C)=O)c(=Nc3cccc(F)c3)oc2c1	i
SMILES	ST2 IL33 inh
COc1ccc(Br)cc1/C=C1\N=C(c2ccc(OC)c([N+](=O)[O-])c2)OC1=O	i
CS(=O)(=O)c1ccc(CN2C[C@H](O)C[C@H]2c2nc(-c3ccc(C(F)(F)F)cc3)no2)cc1	i
O=C(c1ccccc1F)N1CCN(c2ccc([N+](=O)[O-])c3cccnc23)CC1	35%*
CCN(CC)S(=O)(=O)c1ccc2oc(C(=O)N3CCCC3)c(C)c2c1	i
COc1ccc(OCc2nc3ccccc3[nH]2)cc1	i
CC(=O)N1CCc2cc(Br)cc(S(=O)(=O)CCC(=O)N3CC(C)CC(C)C3)c21 (configuration not stated)	i
Cc1n[nH]c(C)c1CN1CCC(N2CCCC(C(=O)N3CCCC3)C2)CC1 (configuration not stated)	i
O=S(=O)(NCCC1CCCN(Cc2ccco2)C1)C1CC1 (configuration not stated)	i
COc1ccc(-n2c(C)nc3c(cnn3-c3ccccc3Cl)c2=O)cc1	i
Cc1cc2ncn(C(=O)c3cccs3)c2cc1C	i
Cc1sc2c(c1C)c(=O)n(CCc1ccccc1)c(=O)n2Cc1cccnc1	i
N#Cc1sc2nc(-c3cccs3)cc(C(F)(F)F)c2c1N	i
COC(=O)[C@H]1CN(C(=O)c2cccnc2)CCN1C(C)=O	i
COc1ccc(CN2CCN(c3ncccn3)CC2)cc1O	i
CN1CCC(N2C[C@H](O)C[C@H]2c2nc(Cc3ccc(F)cc3Cl)no2)CC1	31%*
CCCSc1ncc(CN2CCOC(CN)C2)cn1 (configuration not stated)	i
CCCN(CC1CCCO1)C(=O)CC1(c2ccccc2Cl)CC(=O)N(CCOC)C1=O (configuration not stated)	i
CCn1nc(C(=O)N(C)Cc2ccco2)c2c1CCC(NCCSC)C2 (configuration not stated)	i
O=C(NC1CCCCCCC1)C1CCC(CNS(=O)(=O)c2cccc3nsnc23)CC1 (configuration not stated)	i
COc1ccc2nc3oc(C(=O)Nc4cc(OC)c(OC)c(OC)c4)cc3cc2c1	i
COc1cc2c(C(=O)N3CCCC(C)C3)cn(C)c(=O)c2cc1OC (configuration not stated)	i
COC1(C#CC(=O)c2ccc([N+](=O)[O-])cc2)CCCCC1	61%*
CCOc1cccc(OCCOc2cccc(C)c2)c1	i
O=C(Nc1ccc(Cl)cc1)C(O)c1ccccc1 (configuration not stated)	i
COc1ccc(NS(=O)(=O)c2ccccc2)cc1	i
